Assay results published in ChEMBL document CHEMBL3988442, “University of Dundee, Small-Polar-MMV Screening Library” (2021).
For some assays here: Entries with a potency or affinity are not part of this list.

Assays:
Parameters in all cases: scale not given: direction of the effect not stated beside the values
[1] = biological target: Protein translocase subunit SecA (Escherichia coli (strain K12)) (UniProt P10408); assay: Assay to Identify E. coli SecA ATPase Inhibitors; format: functional; conditions: 30 µM
[2] = biological target: T1, Ubiquitin-activating enzyme e1, putative (Leishmania donovani (strain BPK282A1)) (UniProt E9BSI1); assay: Leishmania donovani Ubiquitin Activating Enzyme (LdE1); format: functional; conditions: 30 µM
T1 sequence (whole entry): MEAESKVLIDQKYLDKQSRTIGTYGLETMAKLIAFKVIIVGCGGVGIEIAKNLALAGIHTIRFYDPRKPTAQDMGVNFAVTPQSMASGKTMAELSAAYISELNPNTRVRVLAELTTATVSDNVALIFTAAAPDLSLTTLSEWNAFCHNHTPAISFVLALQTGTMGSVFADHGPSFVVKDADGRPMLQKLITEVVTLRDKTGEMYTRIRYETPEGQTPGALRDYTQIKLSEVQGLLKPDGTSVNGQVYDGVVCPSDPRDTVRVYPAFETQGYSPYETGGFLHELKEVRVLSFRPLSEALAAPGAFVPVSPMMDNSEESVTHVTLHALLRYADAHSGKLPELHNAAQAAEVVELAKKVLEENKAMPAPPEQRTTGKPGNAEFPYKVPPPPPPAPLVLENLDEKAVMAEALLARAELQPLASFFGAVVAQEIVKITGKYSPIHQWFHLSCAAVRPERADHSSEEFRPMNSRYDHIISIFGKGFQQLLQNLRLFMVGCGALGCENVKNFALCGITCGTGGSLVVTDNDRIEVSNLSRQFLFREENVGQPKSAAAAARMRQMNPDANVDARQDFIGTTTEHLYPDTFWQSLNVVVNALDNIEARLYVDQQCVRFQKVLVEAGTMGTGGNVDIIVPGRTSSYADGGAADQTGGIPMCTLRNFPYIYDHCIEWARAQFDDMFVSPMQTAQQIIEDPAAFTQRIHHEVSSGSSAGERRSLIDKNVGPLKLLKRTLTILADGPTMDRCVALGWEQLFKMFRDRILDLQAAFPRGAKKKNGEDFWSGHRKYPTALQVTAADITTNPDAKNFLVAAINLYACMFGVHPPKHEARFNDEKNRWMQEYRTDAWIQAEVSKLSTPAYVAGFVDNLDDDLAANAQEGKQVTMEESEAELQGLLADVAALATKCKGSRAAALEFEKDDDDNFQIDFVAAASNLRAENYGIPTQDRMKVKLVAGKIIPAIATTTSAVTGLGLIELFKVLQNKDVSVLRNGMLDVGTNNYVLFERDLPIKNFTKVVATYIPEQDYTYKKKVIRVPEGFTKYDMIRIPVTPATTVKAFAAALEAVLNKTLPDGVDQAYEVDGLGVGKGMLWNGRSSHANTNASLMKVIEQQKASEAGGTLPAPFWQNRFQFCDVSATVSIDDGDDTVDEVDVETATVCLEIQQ

[3] = biological target: Sialic acid-binding Ig-like lectin 9 (Homo sapiens) (UniProt Q9Y336); assay: Hs-Siglec9 ALPHAscreen SOP 20170721; conditions: 10 µM
Trypanosoma cruzi = assay: Trypanosoma cruzi phosphomannomutase and mannose-1-phosphate guanylyltransferase assay; format: functional; conditions: 10 µM
[4] = biological target: T2, Arginase-2, mitochondrial (Homo sapiens) (UniProt P78540); assay: in vitro enzyme assay to detect the production of urea directly proportional to the activity of Arginase II; format: functional; conditions: 33.3 µM; note: in the data most compounds retested in dose-response had high values
T2 sequence (whole entry): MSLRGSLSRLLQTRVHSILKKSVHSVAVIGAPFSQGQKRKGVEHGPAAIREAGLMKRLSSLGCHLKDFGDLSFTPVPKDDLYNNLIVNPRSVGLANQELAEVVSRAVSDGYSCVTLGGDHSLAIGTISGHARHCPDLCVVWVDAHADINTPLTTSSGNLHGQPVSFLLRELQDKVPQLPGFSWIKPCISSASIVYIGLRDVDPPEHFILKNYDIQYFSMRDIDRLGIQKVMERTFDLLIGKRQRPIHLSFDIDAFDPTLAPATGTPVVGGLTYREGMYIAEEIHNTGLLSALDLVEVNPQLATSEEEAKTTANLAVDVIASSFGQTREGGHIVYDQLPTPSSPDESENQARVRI

[5] = biological target: T3, Proteasome subunit beta (Trypanosoma cruzi) (UniProt O96673); assay: Trypanosoma cruzi proteasome chymotrypsin-like activity (TcProtChymo) assay.; note: in the data most compounds retested in dose-response had high values; format: functional; conditions: 9.37 µM
T3 sequence (whole entry): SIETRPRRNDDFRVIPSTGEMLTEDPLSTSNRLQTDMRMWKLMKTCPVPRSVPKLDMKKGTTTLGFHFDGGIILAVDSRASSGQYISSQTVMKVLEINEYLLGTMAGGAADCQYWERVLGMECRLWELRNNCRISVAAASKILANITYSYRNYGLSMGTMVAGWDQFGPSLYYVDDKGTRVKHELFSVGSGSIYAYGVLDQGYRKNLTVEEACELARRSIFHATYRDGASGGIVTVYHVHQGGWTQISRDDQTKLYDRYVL

Homo sapiens = organism: Homo sapiens; assay: To identify inhibition of the IFN signalling (Jak-Stat) pathway via expression of an eGFP reporter gene under the control of an IFN-stimulated response element (ISRE) containing MxA promoter.; format: functional; conditions: 30 µM
[6] = biological target: T4, Tyrosyl-tRNA synthetase, putative (Trypanosoma cruzi (strain CL Brener)) (UniProt Q4DSP6); assay: Trypanosoma cruzi tyrosyl tRNA synthetase (TcYRS) _High Tyrosine SOP; format: functional; conditions: 30 µM; note: in the data most compounds retested in dose-response had high values
T4 sequence (whole entry): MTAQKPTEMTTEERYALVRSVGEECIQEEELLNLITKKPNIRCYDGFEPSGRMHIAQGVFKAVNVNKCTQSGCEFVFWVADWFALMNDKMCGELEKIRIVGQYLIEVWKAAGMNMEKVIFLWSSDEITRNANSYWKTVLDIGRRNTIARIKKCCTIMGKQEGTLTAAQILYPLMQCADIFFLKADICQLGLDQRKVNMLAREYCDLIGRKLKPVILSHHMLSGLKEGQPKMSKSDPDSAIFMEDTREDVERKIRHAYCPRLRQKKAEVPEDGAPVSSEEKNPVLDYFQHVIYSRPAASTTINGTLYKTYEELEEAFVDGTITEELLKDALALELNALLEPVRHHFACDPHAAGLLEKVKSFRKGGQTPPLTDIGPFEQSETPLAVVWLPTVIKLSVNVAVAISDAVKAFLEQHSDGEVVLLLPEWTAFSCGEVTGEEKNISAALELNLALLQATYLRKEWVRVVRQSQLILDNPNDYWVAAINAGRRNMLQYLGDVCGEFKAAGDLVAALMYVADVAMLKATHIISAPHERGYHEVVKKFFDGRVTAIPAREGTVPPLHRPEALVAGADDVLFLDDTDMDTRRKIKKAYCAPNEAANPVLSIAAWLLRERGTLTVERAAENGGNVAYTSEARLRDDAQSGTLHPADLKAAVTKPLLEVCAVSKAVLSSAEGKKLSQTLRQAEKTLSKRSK

[7] = biological target: T4, Tyrosyl-tRNA synthetase, putative (Trypanosoma cruzi (strain CL Brener)); assay: Trypanosoma cruzi tyrosyl tRNA synthetase (TcYRS) SOP; format: functional; conditions: 30 µM
[8] = biological target: Chromo domain-containing protein 1 (Saccharomyces cerevisiae (strain ATCC 204508 / S288c) (Baker's yeast)) (UniProt P32657); assay: ScCHD-1 Enzyme Inhibition Assay; format: functional; conditions: 30 µM; note: in the data most compounds retested in dose-response had high values
Sequence of Chromo domain-containing protein 1 (Saccharomyces cerevisiae (strain ATCC 204508 / S288c) (Baker's yeast)) (P32657 whole entry, the tested form may be a part): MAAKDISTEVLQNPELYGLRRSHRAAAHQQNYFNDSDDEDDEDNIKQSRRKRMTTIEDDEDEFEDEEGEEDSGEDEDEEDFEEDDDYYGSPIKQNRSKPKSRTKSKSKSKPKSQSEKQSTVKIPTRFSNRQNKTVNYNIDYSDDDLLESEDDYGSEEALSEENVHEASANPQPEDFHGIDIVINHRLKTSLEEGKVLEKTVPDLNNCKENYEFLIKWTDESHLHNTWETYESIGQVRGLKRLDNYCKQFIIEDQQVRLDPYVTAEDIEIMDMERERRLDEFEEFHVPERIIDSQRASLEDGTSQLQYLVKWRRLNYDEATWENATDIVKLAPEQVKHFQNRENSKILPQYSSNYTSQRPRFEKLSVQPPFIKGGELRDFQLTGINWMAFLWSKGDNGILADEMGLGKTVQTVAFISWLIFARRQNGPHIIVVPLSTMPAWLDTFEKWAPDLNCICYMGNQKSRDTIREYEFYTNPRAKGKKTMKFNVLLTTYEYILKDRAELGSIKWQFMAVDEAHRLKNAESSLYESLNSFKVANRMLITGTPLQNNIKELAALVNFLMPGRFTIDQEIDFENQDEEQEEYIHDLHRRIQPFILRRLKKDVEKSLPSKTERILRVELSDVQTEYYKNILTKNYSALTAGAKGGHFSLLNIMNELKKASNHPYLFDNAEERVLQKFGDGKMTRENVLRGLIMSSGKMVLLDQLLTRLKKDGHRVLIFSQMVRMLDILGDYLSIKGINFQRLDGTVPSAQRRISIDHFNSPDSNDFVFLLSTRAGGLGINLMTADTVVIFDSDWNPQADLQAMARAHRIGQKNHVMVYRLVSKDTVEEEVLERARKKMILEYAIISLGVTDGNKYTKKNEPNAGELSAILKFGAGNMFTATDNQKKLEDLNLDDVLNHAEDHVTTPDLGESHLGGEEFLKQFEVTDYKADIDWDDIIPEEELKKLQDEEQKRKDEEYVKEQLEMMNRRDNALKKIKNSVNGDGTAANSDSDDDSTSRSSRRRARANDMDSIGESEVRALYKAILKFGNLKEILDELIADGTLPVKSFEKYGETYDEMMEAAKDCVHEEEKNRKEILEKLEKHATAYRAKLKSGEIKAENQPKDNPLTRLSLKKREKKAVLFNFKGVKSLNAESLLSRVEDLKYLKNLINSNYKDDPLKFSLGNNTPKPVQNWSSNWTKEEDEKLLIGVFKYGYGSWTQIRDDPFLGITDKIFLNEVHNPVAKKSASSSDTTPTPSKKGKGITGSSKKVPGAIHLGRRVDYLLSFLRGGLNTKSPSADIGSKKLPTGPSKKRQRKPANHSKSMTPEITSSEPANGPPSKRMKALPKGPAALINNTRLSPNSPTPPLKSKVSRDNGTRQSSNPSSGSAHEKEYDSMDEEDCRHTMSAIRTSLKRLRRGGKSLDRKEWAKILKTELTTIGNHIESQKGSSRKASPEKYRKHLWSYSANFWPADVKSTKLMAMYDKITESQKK

Sequence of Protein translocase subunit SecA (Escherichia coli (strain K12)) (P10408 whole entry): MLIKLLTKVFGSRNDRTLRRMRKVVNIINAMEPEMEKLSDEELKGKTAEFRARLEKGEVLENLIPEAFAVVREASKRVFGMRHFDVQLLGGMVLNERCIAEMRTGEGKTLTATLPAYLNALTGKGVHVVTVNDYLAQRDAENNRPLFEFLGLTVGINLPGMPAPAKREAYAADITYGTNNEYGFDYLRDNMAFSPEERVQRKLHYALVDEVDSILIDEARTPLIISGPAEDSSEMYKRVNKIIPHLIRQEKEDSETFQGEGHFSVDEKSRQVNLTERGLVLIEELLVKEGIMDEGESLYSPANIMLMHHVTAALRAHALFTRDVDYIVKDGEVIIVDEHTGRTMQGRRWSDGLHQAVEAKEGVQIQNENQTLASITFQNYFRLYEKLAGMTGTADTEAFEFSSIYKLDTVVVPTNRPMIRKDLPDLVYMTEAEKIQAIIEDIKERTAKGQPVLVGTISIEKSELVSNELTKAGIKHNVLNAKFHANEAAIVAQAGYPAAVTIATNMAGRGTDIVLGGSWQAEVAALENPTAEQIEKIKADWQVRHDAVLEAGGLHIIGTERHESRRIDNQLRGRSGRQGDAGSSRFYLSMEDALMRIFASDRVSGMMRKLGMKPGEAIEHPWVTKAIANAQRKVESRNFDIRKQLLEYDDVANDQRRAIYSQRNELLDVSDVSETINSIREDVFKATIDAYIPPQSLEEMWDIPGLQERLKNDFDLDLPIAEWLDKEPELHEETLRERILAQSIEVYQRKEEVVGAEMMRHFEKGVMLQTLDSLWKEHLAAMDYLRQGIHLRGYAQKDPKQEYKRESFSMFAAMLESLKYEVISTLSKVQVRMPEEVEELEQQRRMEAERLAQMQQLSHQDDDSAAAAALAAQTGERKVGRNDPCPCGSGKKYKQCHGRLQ
Sequence of Sialic acid-binding Ig-like lectin 9 (Homo sapiens) (Q9Y336 whole entry): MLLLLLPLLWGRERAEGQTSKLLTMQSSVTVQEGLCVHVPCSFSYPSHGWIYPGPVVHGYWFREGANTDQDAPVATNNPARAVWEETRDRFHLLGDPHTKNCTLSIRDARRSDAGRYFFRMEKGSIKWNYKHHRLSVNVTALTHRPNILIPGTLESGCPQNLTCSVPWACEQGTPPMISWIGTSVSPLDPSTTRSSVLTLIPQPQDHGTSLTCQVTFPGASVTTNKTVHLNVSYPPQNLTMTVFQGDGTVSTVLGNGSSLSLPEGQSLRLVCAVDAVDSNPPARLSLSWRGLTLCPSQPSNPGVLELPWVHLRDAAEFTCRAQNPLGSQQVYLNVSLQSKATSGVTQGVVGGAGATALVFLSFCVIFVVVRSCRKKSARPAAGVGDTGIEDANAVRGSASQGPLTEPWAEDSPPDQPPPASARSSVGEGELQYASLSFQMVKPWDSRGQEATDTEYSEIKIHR

## CCc1n[nH]c(C2CN(C(=O)c3nc(C)ncc3Cl)CCO2)n1 (stereo not given)
[1]
  Percent Effect: -2.86%
[2]
  Percent Effect: 7.79%
[3]
  Percent Effect: 9.79%
Trypanosoma cruzi
  Percent Effect: -2.24%
[4]
  Percent Effect: 1.43%
[5]
  Percent Effect: -0.351%
Homo sapiens
  Percent Effect: 2.84%
[6]
  Percent Effect: 2.94%
[7]
  Percent Effect: 7.06%
[8]
  Percent Effect: 2.12%

## CC(c1cccc(S(N)(=O)=O)c1)N(C)CCc1ccccc1 (stereo not given)
[1]
  Percent Effect: -0.406%
[2]
  Percent Effect: 20.8%
[3]
  Percent Effect: -4.37%
Trypanosoma cruzi
  Percent Effect: -0.933%
[4]
  Percent Effect: -4.3%
[5]
  Percent Effect: 10.9%
Homo sapiens
  Percent Effect: 13.6%
[6]
  Percent Effect: 6.86%
[7]
  Percent Effect: 16.5%
[8]
  Percent Effect: -9.02%

## CN(C)S(=O)(=O)N1CC[C@]2(C[C@H](Oc3cccnc3)CO2)C1
[1]
  Percent Effect: -2.88%
[2]
  Percent Effect: 14.3%
[3]
  Percent Effect: -1.9%
Trypanosoma cruzi
  Percent Effect: 1.66%
[4]
  Percent Effect: 8.91%
[5]
  Percent Effect: 23.7%
Homo sapiens
  Percent Effect: 1.15%
[6]
  Percent Effect: 11.1%
[7]
  Percent Effect: 15.4%
[8]
  Percent Effect: -4.29%

## Cc1ccc(NC(=O)N2C[C@H]3CC[C@@H]2CN(Cc2cscn2)C3)cc1
[1]
  Percent Effect: -8.89%
[2]
  Percent Effect: 2.7%
[3]
  Percent Effect: 16.7%
Trypanosoma cruzi
  Percent Effect: 2.42%
[4]
  Percent Effect: 5.25%
[5]
  Percent Effect: 4.45%
Homo sapiens
  Percent Effect: 0.0605%
[6]
  Percent Effect: 6.92%
[7]
  Percent Effect: 12.2%
[8]
  Percent Effect: 0.126%

## c1cnn(Cc2nnc3n2CCCN(CC2CCOCC2)C3)c1
[1]
  Percent Effect: -8.53%
[2]
  Percent Effect: 1.3%
[3]
  Percent Effect: -2.75%
Trypanosoma cruzi
  Percent Effect: -3.02%
[4]
  Percent Effect: -2.83%
[5]
  Percent Effect: 3.62%
Homo sapiens
  Percent Effect: 1.85%
[6]
  Percent Effect: -0.526%
[7]
  Percent Effect: 5.13%
[8]
  Percent Effect: 2.31%

## CC(C)c1ncncc1C(=O)NCCN1CCCS1(=O)=O
[1]
  Percent Effect: -3.82%
[2]
  Percent Effect: 5.13%
[3]
  Percent Effect: -1.57%
Trypanosoma cruzi
  Percent Effect: 7.98%
[4]
  Percent Effect: 3.69%
[5]
  Percent Effect: 3.5%
Homo sapiens
  Percent Effect: 1.77%
[6]
  Percent Effect: 1.44%
[7]
  Percent Effect: 10.8%
[8]
  Percent Effect: 1.18%

## CC(=O)c1sc(Nc2ccc(Cl)cn2)nc1C
[1]
  Percent Effect: -2.68%
[2]
  Percent Effect: 24.7%
[3]
  Percent Effect: 1.41%
Trypanosoma cruzi
  Percent Effect: 1.13%
[4]
  Percent Effect: 0.913%
[5]
  Percent Effect: 12.6%
Homo sapiens
  Percent Effect: 24.7%
[6]
  Percent Effect: 2.9%
[7]
  Percent Effect: -37.5%
[8]
  Percent Effect: -10.7%

## CC(C)c1noc(CCCC(=O)NC2CCS(=O)(=O)C2)n1 (stereo not given)
[1]
  Percent Effect: -0.362%
[2]
  Percent Effect: 13.3%
[3]
  Percent Effect: -4.53%
Trypanosoma cruzi
  Percent Effect: 2.01%
[4]
  Percent Effect: -7.98%
[5]
  Percent Effect: 12.6%
Homo sapiens
  Percent Effect: 8.49%
[6]
  Percent Effect: 5.79%
[7]
  Percent Effect: 15.4%
[8]
  Percent Effect: -11%

## COc1c(C2CCCN2C(=O)c2c[nH]c3ncccc23)c(C)nn1C (stereo not given)
[1]
  Percent Effect: -5.03%
[2]
  Percent Effect: 7.79%
[3]
  Percent Effect: 8.63%
Trypanosoma cruzi
  Percent Effect: -5.41%
[4]
  Percent Effect: 2.25%
[5]
  Percent Effect: 7.02%
Homo sapiens
  Percent Effect: 1.49%
[6]
  Percent Effect: 5.88%
[7]
  Percent Effect: 7.06%
[8]
  Percent Effect: -7.9%

## Cc1nn(C)cc1-c1cc(C(F)(F)F)c2c(C)nn(CC(=O)O)c2n1
[1]
  Percent Effect: 0.552%
[2]
  Percent Effect: 14.7%
[3]
  Percent Effect: -7.53%
Trypanosoma cruzi
  Percent Effect: -2.56%
[4]
  Percent Effect: -0.885%
[5]
  Percent Effect: 7.72%
Homo sapiens
  Percent Effect: 24.1%
[6]
  Percent Effect: -1.06%
[7]
  Percent Effect: 0%
[8]
  Percent Effect: -17.3%

## CCN1CCN(c2ccc(CNC(=O)c3c(C)noc3C)cn2)CC1
[1]
  Percent Effect: -1.13%
[2]
  Percent Effect: 21.3%
[3]
  Percent Effect: -5.5%
Trypanosoma cruzi
  Percent Effect: 3.01%
[4]
  Percent Effect: 2.66%
[5]
  Percent Effect: 23.8%
Homo sapiens
  Percent Effect: 1.82%
[6]
  Percent Effect: 1.58%
[7]
  Percent Effect: 15.4%
[8]
  Percent Effect: -14.6%

## CN1CCOC(CNC(=O)CCCOc2ccccc2F)C1 (stereo not given)
[1]
  Percent Effect: -2.16%
[2]
  Percent Effect: 12.8%
[3]
  Percent Effect: 3.45%
Trypanosoma cruzi
  Percent Effect: 1.6%
[4]
  Percent Effect: 2.87%
[5]
  Percent Effect: 18.5%
Homo sapiens
  Percent Effect: 18.2%
[6]
  Percent Effect: 10.1%
[7]
  Percent Effect: 22.9%
[8]
  Percent Effect: -4.86%

## CN(C)[C@@H]1CN(Cc2ccco2)C[C@@H]2CCCO[C@@H]21
[1]
  Percent Effect: -2.22%
[2]
  Percent Effect: 6.49%
[3]
  Percent Effect: -4.86%
Trypanosoma cruzi
  Percent Effect: -5.16%
[4]
  Percent Effect: -1.22%
[5]
  Percent Effect: 9.27%
Homo sapiens
  Percent Effect: 3.2%
[6]
  Percent Effect: -0.526%
[7]
  Percent Effect: 7.69%
[8]
  Percent Effect: -3.13%

## Fc1ccc(CN2CCCC2c2cncc(-n3ccnc3)n2)cc1 (stereo not given)
[1]
  Percent Effect: -2.01%
[2]
  Percent Effect: 9.33%
[3]
  Percent Effect: -0.339%
Trypanosoma cruzi
  Percent Effect: -0.986%
[4]
  Percent Effect: 0.885%
[5]
  Percent Effect: -1.97%
Homo sapiens
  Percent Effect: 3.29%
[6]
  Percent Effect: 4.23%
[7]
  Percent Effect: 12.5%
[8]
  Percent Effect: -24.9%
